# Assay results reported in PubChem BioAssay.
# Active and inactive are the calls of the source.
# What was measured:
# [1] = optical density shifts of acrAB sulA E. coli – strain DRC41, OD650, 48 h, E. coli filamentation inducer project, primary screen (AID 1152); conditions: higher = more signal, called active from +8 up or from −8 down;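 further: E. coli MC1000 strain DRC41 lacking acrAB efflux pump and sulA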
# [2] = probe aLefty1 binding on compound microarray – biochemical, small-molecule microarray, 635/667 nm fluorescence, primary screen (AID 1153); conditions: higher = more signal;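 further: score merges spot fluorescence with signal-to-noise ratio from the scanned slide images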
# [3] = plasmodial surface anion channel blockers, osmotic lysis – cell-based, P. falciparum Indochina, OD700, 1 h, primary screen (AID 1154); conditions: P. falciparum Indochina infected RBC osmotic lysis, higher = more signal, called active from +8 up or from −8 down
# [4] = plasmodial surface anion channel blockers, osmotic lysis – cell-based, P. falciparum Indochina, OD700, 2 h, primary screen (AID 1155);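 further: lysis reports solute entry through the parasite surface anion channel PSAC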; conditions: P. falciparum Indochina infected erythrocytes, higher = more signal, called active from +8 up or from −8 down
# [5] = changes in parasitized red cell lysis, either direction – P. falciparum Indochina, OD700, 3 h, PSAC antagonist project, primary screen (AID 1156); conditions: P. falciparum-infected erythrocytes, osmotic lysis, higher = more signal, called active from +8 up or from −8 down
# [6] = plasmodial surface anion channel blockers, osmotic lysis – cell-based, P. falciparum Indochina, OD700, 18 h, primary screen (AID 1157); conditions: P. falciparum Indochina infected erythrocytes, osmotic lysis OD700, 18 h; higher = more signal, called active from +8 up or from −8 down
# [7] = S6 kinase pathway phospho-S6 level changes – cell-based, A549, cytoblot, luminescence, serum-stimulated, primary screen (AID 1158); conditions: 5 h, higher = more signal;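 further: serum-stimulated A549 lung adenocarcinoma cells; signal is phosphorylated S6 detected by cytoblot immunostaining with HRP secondary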
# [8] = biological target: NADPH oxidase 2 (Homo sapiens) (UniProt P04839); experiment: compounds shifting NOX2 Amplex Red fluorescence – cell-based, HEK293-NOX2, PMA-stimulated, NOX inhibitor project, primary screen (AID 1159); conditions: 45 min, higher = more signal, called active from +8 up or from −8 down; further: test concentration not given here
# [9] = biological target: NADPH oxidase 4 (Homo sapiens) (UniProt Q9NPH5); experiment: compounds shifting NOX4 Amplex Red fluorescence – cell-based, HEK293-NOX4, tetracycline-induced, NOX inhibitor project, primary screen (AID 1160); conditions: HEK293-NOX4, Amplex Red H2O2 fluorescence, 45 min; higher = more signal, called active from +8 up or from −8 down
# [10] = biological target: NADPH oxidase 5 (Homo sapiens) (UniProt Q96PH1); experiment: compounds shifting NOX5 Amplex Red fluorescence – cell-based, HEK293-NOX5, NOX inhibitor project, primary screen (AID 1161); conditions: HEK293-NOX5, ionomycin, 45 min, higher = more signal
# Sequence of NADPH oxidase 5 (Homo sapiens) (Q96PH1 whole entry, looked up): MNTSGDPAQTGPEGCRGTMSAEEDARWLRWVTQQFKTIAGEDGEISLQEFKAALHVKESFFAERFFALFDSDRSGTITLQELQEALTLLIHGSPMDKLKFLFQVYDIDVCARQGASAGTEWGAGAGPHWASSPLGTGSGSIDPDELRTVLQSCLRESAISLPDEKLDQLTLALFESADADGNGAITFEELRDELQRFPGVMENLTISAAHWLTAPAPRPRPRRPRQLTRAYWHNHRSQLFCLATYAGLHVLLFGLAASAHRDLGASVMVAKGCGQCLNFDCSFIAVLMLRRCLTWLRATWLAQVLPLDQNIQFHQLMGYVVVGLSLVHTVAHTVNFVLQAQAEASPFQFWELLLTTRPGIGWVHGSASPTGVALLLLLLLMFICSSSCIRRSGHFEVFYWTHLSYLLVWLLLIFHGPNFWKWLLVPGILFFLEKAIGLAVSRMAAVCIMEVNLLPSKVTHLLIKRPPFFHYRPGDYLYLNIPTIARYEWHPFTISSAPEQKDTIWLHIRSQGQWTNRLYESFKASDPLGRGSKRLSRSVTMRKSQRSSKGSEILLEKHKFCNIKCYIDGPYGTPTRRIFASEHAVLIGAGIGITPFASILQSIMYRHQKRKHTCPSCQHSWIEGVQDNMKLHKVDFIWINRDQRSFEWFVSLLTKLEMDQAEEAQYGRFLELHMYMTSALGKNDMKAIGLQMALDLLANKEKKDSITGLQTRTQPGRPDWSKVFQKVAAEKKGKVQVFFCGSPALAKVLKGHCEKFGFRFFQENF
# Sequence of NADPH oxidase 2 (Homo sapiens) (P04839 whole entry, looked up): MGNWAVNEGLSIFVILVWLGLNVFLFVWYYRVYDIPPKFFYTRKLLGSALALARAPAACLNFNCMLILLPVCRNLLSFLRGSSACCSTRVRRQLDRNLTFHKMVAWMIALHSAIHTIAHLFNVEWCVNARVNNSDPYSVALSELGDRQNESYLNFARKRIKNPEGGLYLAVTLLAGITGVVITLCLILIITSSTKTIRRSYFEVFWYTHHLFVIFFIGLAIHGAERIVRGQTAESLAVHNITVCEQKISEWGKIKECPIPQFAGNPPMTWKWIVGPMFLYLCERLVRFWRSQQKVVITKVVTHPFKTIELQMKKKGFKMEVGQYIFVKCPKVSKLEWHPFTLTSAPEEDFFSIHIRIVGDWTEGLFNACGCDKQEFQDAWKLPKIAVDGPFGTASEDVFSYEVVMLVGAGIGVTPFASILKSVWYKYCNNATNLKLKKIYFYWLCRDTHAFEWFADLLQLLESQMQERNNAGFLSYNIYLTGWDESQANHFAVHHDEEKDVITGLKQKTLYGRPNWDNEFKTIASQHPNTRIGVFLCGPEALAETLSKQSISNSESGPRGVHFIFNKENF
# Sequence of NADPH oxidase 4 (Homo sapiens) (Q9NPH5 whole entry, looked up): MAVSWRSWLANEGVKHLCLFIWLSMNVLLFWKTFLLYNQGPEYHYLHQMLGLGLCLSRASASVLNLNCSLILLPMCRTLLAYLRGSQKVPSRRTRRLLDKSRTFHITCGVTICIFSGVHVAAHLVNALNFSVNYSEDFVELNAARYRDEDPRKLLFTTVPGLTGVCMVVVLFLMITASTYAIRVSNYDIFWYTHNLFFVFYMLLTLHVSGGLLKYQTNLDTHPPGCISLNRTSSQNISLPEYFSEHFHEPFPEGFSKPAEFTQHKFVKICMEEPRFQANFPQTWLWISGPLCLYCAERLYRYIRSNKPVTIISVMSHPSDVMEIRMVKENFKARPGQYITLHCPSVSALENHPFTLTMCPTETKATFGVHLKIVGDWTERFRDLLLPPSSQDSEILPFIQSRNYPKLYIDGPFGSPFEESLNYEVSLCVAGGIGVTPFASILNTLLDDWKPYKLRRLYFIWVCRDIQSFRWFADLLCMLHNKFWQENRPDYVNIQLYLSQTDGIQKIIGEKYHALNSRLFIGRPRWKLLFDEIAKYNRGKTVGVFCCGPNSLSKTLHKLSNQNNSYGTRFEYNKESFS
SMILES,z-score [1],composite z-score [2],z-score [3],z-score [4],z-score [5],z-score [6],z-score [7],z-score [8],z-score [9],z-score [10]
COCCOC(=O)N1C(=O)[C@@]2(c3cc(C#CCNC(N)=O)ccc31)[C@H](c1ccccc1OCCO)N1[C@H](c3ccccc3)[C@H](c3ccccc3)OC(=O)[C@H]1[C@@H]2C(=O)N1CCCCCCC1,-0.583 (inactive),0.359,1.21 (inactive),0.696 (inactive),0.346 (inactive),0.238 (inactive),-0.418,1.39 (inactive),1.05 (inactive),0.903
C=C[C@H](OC)[C@@H](O)c1ccc(OC)c(O)c1,0.169 (inactive),-0.169,-0.258 (inactive),0.352 (inactive),-0.658 (inactive),0.207 (inactive),-0.425,-2.15 (inactive),-0.986 (inactive),-0.556
COC(=O)[C@@]1(Cc2ccc(F)cc2)[C@H]2c3cc(C(=O)N4CCCC4)n(Cc4ccc(OC(F)(F)F)cc4)c3C[C@H]2CN1C(=O)c1ccccc1,-2.47 (inactive),-0.0141,0.498 (inactive),0.851 (inactive),-0.194 (inactive),0.642 (inactive),0.0769,0.372 (inactive),0.32 (inactive),-0.51
COc1ccc(CCNC(=O)[C@@]2(C)c3ccccc3C(=O)N(Cc3ccc(OC(F)(F)F)cc3)[C@H]2c2ccc(CO)cc2)cc1,-0.933 (inactive),-0.588,7.22 (inactive),1.67 (inactive),1.79 (inactive),1.16 (inactive),0.029,-0.61 (inactive),-0.547 (inactive),-1.23
COc1c(C)cc(-c2cc3c(c(CCc4ccccc4)n2)[Si](C(C)C)(C(C)C)O[C@H]3c2ccccc2)cc1C,-1.05 (inactive),-0.147,4.98 (inactive),2.59 (inactive),0.576 (inactive),1.09 (inactive),-0.673,0.283 (inactive),1.11 (inactive),0.201
CCOC(=O)C[C@H]1[C@H](OC(=O)c2ccc(-c3ccccc3)cc2)[C@@H](NC(=O)c2ccc(-c3ccccc3)cc2)c2cc(OCCCO)ccc2N1C(=O)c1ccccc1,-0.825 (inactive),0.0437,0.744 (inactive),0.745 (inactive),-0.392 (inactive),0.678 (inactive),-0.0382,0.546 (inactive),-1.29 (inactive),-0.655
C=C[C@@H](CO)NS(=O)(=O)c1ccc(Br)cc1,3.75 (inactive),-0.239,-0.398 (inactive),-0.68 (inactive),-1.12 (inactive),-1.81 (inactive),1.36,0.908 (inactive),1.05 (inactive),1.44
[N-]=[N+]=NCc1ccccc1[C@H]1OC(c2ccc(OCCCO)cc2)=N[C@@]1(CCS(=O)(=O)c1ccccc1)C(=O)O,-0.123 (inactive),0.328,20.5 (active),6 (inactive),0.471 (inactive),1.06 (inactive),-0.497,1.09 (inactive),1.09 (inactive),2.1
CCCNC(=O)[C@@]1(Sc2ccc(C)cc2)CC(=O)N(Cc2cc(C(F)(F)F)cc(C(F)(F)F)c2)[C@@H]1c1ccc(CO)cc1,1.63 (inactive),-0.193,2.74 (inactive),0.285 (inactive),0.25 (inactive),-1.15 (inactive),2.9,0.584 (inactive),-0.589 (inactive),0.207
CN(C)CCCCNC(=O)[C@H]1C[C@H]2C(=O)N[C@@H](CCCCN(C)C)C(=O)N2[C@H]1c1ccc(O)cc1,2.41 (inactive),-0.299,-0.418 (inactive),-0.546 (inactive),0.589 (inactive),-1.34 (inactive),0.859,0.109 (inactive),0.504 (inactive),0.875
O=C1O[C@@H](c2ccccc2)[C@@H](c2ccccc2)N2[C@@H](c3ccc(OCCO)cc3)[C@]3(C(=O)Nc4ccc(C#CC5=CCCCC5)cc43)[C@@H](C(=O)Nc3nc4ccccc4s3)[C@H]12,-0.558 (inactive),-0.0857,1.88 (inactive),2.03 (inactive),1.92 (inactive),2.11 (inactive),-0.579,1.01 (inactive),-0.188 (inactive),0.0226
C[C@]1(C(=O)O)c2ccccc2C(=O)N(Cc2cc(C(F)(F)F)cc(C(F)(F)F)c2)[C@H]1c1ccc(CO)cc1,-0.485 (inactive),-0.0479,1.8 (inactive),0.168 (inactive),-0.173 (inactive),0.157 (inactive),-0.0892,0.803 (inactive),0.0284 (inactive),-0.714
COc1ccc([Si](C)(C)[C@H]2[C@H](CCO)O[C@@]3(C(=O)N(Cc4ccccc4)c4ccc(NC(=O)[C@H](C)O)cc43)[C@@H]2C)cc1,-0.0149 (inactive),0.013,10.8 (active),2.73 (inactive),0.0811 (inactive),1.43 (inactive),0.0757,-0.699 (inactive),0.488 (inactive),1.66
CCCCC(=C=CC[C@H](O)c1ccccc1OCCO)CCO,-0.0046 (inactive),-0.245,4.53 (inactive),0.626 (inactive),-0.0542 (inactive),0.331 (inactive),-0.401,-0.732 (inactive),-0.145 (inactive),-1.55
COc1ccc(CCNC(=O)[C@@]2(c3ccc([N+](=O)[O-])cc3)CC(=O)N(C3CCCCC3)[C@@H]2c2ccc(CO)cc2I)cc1,0.423 (inactive),0.0341,11.9 (active),1.78 (inactive),3.17 (inactive),1.04 (inactive),-0.189,1.3 (inactive),-1.04 (inactive),2.21
CC(C)C[C@H]1NC(=O)CNC(=O)[C@@]23C(=O)N[C@@H](Cc4ccccc4)C2[C@H](C)[C@@]2(C)O[C@H]2C3/C=C/C/C=C\CNC1=O (stereo not given in full),-0.592 (inactive),-0.103,0.392 (inactive),0.41 (inactive),-0.352 (inactive),-0.0621 (inactive),0.662,0.429 (inactive),1.21 (inactive),-0.495
CCCCC(=C=CC[C@@H](O)c1ccc(OCCO)cc1)CCO,0.565 (inactive),0.0129,6.76 (inactive),0.892 (inactive),0.249 (inactive),0.503 (inactive),-0.481,1.14 (inactive),0.699 (inactive),-0.192
C=CC[C@]12N=C(c3ccc(OCCCO)cc3)O[C@H]1c1ccccc1N(CCC)C2=O,-0.0423 (inactive),1.26,32.8 (active),33.1 (active),2.98 (inactive),4.84 (inactive),0.204,-2.03 (inactive),0.00147 (inactive),-1.71
COc1ccc([Si](C)(C)[C@H]2[C@H](CC(=O)N3CCC[C@H]3CO)O[C@@]3(C(=O)N(Cc4cccc(N5CCCCC5=O)c4)c4ccccc43)[C@@H]2C)cc1,0.499 (inactive),0.0799,4.11 (inactive),0.57 (inactive),0.318 (inactive),0.525 (inactive),-0.438,1.45 (inactive),1.44 (inactive),4.92
CO[C@H]1O[C@H](CO)[C@@H](OC(=O)CCc2ccccc2)[C@@H]2OC(=O)[C@@H](Cc3ccc4ccccc4c3)C/C=C/C[C@H](Cc3ccc4ccccc4c3)C(=O)O[C@@H]12,0.411 (inactive),-0.949,2.85 (inactive),-0.498 (inactive),-1.88 (inactive),-1.71 (inactive),0.795,1.5 (inactive),-0.27 (inactive),-0.995
COCCCNC(=O)[C@@]1(Cc2ccccc2I)c2ccccc2C(=O)N(Cc2ccccc2C(F)(F)F)[C@H]1c1ccc(CO)cc1,-0.506 (inactive),-0.142,3.42 (inactive),1.31 (inactive),2.09 (inactive),0.866 (inactive),-0.55,0.227 (inactive),-1.01 (inactive),-1.42
C=C(C(=O)CC[C@H](OC(=O)c1ccccc1-c1ccccc1C(=O)O)c1ccc(OCCO)cc1)C(C)C,-0.0716 (inactive),0.235,11.6 (active),1.77 (inactive),2.09 (inactive),0.92 (inactive),-0.154,0.357 (inactive),-0.446 (inactive),-2.12
COCCOC(=O)N1C(=O)[C@@]2(c3cc(C#CC4=CCCCC4)ccc31)[C@H](c1ccc(O)cc1)N1[C@H](c3ccccc3)[C@H](c3ccccc3)OC(=O)[C@H]1[C@@H]2C(=O)N1CCc2cc(OC)c(OC)cc2C1,-0.164 (inactive),0.0355,0.751 (inactive),0.394 (inactive),-6.44 (inactive),0.0991 (inactive),-0.294,1.48 (inactive),1.04 (inactive),1.03
COc1ccc(C#Cc2ccc3c(c2)[C@]2(C(=O)N3)[C@H](c3ccccc3OCCO)N3[C@H](c4ccccc4)[C@H](c4ccccc4)OC(=O)[C@H]3[C@@H]2C(=O)NC[C@H](O)c2ccccc2)cc1,1.21 (inactive),0.0147,1.71 (inactive),1.71 (inactive),0.0857 (inactive),1.2 (inactive),0.138,1.78 (inactive),0.243 (inactive),1.32
CC(C)N1CC=CC23O[C@@H]4/C=C\CCCOC(=O)C4[C@H]2C(=O)N(C(C)CO)[C@@H]3C1=O (stereo not given in full),2.12 (inactive),-0.195,1.2 (inactive),0.0831 (inactive),1.07 (inactive),0.429 (inactive),0.979,0.667 (inactive),0.142 (inactive),0.883
